Reference: PubChem BioAssay AID1508645 (National Center for Advancing Translational Sciences (NCATS), 2021)
Records with an inconclusive call do not appear. Where a call stands in place of a potency, no number is given. Activity calls are given as the source filed them. Calls follow the shape of the dose curve; as a rule, active = well fitted cell-killing curve with a large enough effect; inconclusive = small, poorly fitted or top-dose-only effect, or effect the other way; inactive = no such curve, though single readings can be large or run the other way.

experiment: Cell viability assay in S16 Pmp22-HiBiT cells; conditions: S16 Schwann Pmp22-HiBiT viability, CellTiter-Glo, 24 h; series mostly up to 27.9 µM
Text: Assay Provider: Jim Inglese Ph.D. National Center for Advancing Translational Science, National Institutes of Health, Rockville, MD CMT is a heterogeneous group of neurological disorders that affect approximately 1 in 2,500 people. In particular, the most common form of CMT, CMT1A is genetically linked to the duplication of the PMP22 gene which leads to Schwann cell overexpression, thus manifesting itself as a typical case of dose-sensitive diseases. To identify small molecule compounds that can mediate the expression of PMP22 we developed a phenotypic assay screening strategy by utilizing genome editing techniques to construct Schwann cell lines containing novel reporter technology to monitor the transcriptional or translational regulation of PMP22. For high sensitivity we use a bioluminescent reporter system embedded in the 3' UTR of the PMP22 gene (S16(c9) Pmp22-F2sN) to identify compounds that inhibit gene expression. […] We can further discriminate the effect of all transcriptionally active molecules on PMP22 translation or stability with an assay that incorporates a short NLuc peptide (HiBiT) at the C-terminus of expressed PMP22 (S16(f8) PMP22-HiBiT) allowing alpha complementation and luminescence detection of membrane-associated PMP22 protein. These assays were screened against the NCATS Sytravon Library Collection. Miniaturization of these assays to 1536-well plate format for quantitative high throughput screening (qHTS) yielded rich data sets immediately from the qHTS assay (S16(c9) Pmp22-F2sN), when compared with data from a cell viability assay (Cell TiterGlo) to identify compounds that decreased the output signals through cellular toxicity to streamline the selection process of actives for subsequent characterization using the HiBiT assay (S16(f8) PMP22-HiBiT).
Cell viability assay in S16 Pmp22-HiBiT cells PROTOCOL TABLE (format as described by Inglese J, Shamu CE and Guy RK. 2007) SEQUENCE No. (e.g., 1, 2, 3, etc.); PARAMETER (e.g., Cells, Incubation, Reagent, etc.); VALUE and DESCRIPTION. 1. Cells. Add 500-1,000 cells in 4 uL in growth media (DMEM High Glucose, No Phenol Red media + 10% heat-inactivated FBS + 1% Pen/Strep supplemented media) per well into Greiner 1536-well white/solid bottom high base, TC-treated plates. 2. Compounds. Library compounds and controls added at 23nL per well, transferred by Pin Tool. 3. Incubation. Incubate plates at 37C, 5% CO2, 95% RH for 24 h. 4. Reagent. Add 3uL CellTiter-Glo per well of Greiner 1536-well plates. 5. Incubation. Incubate plates at room temperature for 15 min., protect from light. 6. Detector. Luminescence measured using CCD-based camera (Viewlux). NOTES (numbers refer to Sequence numbers above; values are from representative experiments) 6. Luminescence Read: Clear filter; Exposure = 1 sec, Gain = High, Speed = Slow, Binning = 2X REFERENCES: 1. Inglese J, Shamu CE and Guy RK, Reporting data from high throughput screening of small molecule libraries, Nature Chemical Biology, 2007, 3(8): 438-441. doi.org/10.1038/nchembio0807-438 2. Yasgar A, Shinn P, Jadhav A, Auld DS, Michael S, Zheng W, Austin CP, Inglese J and Simeonov A, Compound Management for Quantitative High-Throughput Screening. J. Assoc. Lab. Auto., 2008, 13: 79-89. doi: 10.1016/j.jala.2007.12.004

Structure (SMILES) | Potency
Cc1ccc(S(=O)(=O)c2nnn3c2nc(NC2CCCCCC2)c2sccc23)cc1C | inactive
O=S(=O)(NCC(c1ccco1)S(=O)(=O)c1cccs1)c1ccc(Cl)cc1 (stereo not given) | inactive
CCC(Sc1nc2ccccc2c2nc(-c3ccccc3)nn12)C(=O)Nc1cccc(OC)c1 (stereo not given) | inactive
COc1ccccc1Nc1c2c(nc3ccc(NC(=O)/C=C/c4cccc(OC)c4OC)cc13)CCCC2 | 16.2 µM (active)
COc1ccccc1CNC(=O)CSc1nnc(C)c2c(C)n(-c3ccccc3)nc12 | inactive
CCOC(=O)c1cc2c(=O)n3ccccc3nc2n(Cc2ccco2)c1=NC(=O)c1cc(C)cc(C)c1 | inactive
O=C(CSc1nc2c([nH]c3ccccc32)c(=O)n1-c1cccc(Cl)c1)c1ccccc1 | inactive
Cc1ccc(NC(=O)CSc2nc3ccc(NC(=O)COc4ccc(C)cc4)cc3s2)cc1 | inactive
COc1ccc(CCNC(=O)Cn2c(-c3cccs3)cc3cc(F)ccc32)cc1OC | inactive
COCCCNC(=O)c1ccc2c(c1)N=C(C)c1c(C)ccc(C)c1S2 | inactive
CCOCCCNC(=O)c1ccc(-n2c(-c3ccccc3)cc3c2CCC(C)C3)cc1 (stereo not given) | inactive
COc1ccc(OC)c(NC(=O)CSc2c3c(nc4ccccc24)CCCC3)c1 | 16.2 µM (active)
COCCCNC(=O)c1ccc(-n2c(-c3ccccc3)cc3c2CCC(C)C3)cc1 (stereo not given) | inactive
COc1ccc(NC(=O)c2oc3ccccc3c2NC(=O)Cc2ccc(F)cc2)c(OC)c1 | inactive
CCC(=O)N1CCc2cc(S(=O)(=O)CCC(=O)Nc3ccc(Cl)c(C(F)(F)F)c3)ccc21 | inactive
CCc1ccccc1Nc1nn2c(=O)c3ccc(C(=O)Nc4cc(C)cc(C)c4)cc3nc2s1 | 6.45 µM (active)
CCC(=O)C1=C(c2cccc([N+](=O)[O-])c2)N(C(=O)CC)n2c(nnc2C2CCCCC2)S1 | inactive
COc1ccc(Nc2nc3c(S(=O)(=O)c4ccccc4)nnn3c3ccc(Cl)cc23)cc1 | inactive
COc1ccc(-c2noc(CSc3nnc(-c4ccncc4)n3-c3ccc(C)cc3)n2)cc1 | inactive
Cc1ccc(OCC(=O)Nc2ccc3nc(SCC(=O)N4CCc5ccccc54)sc3c2)cc1 | inactive

Structure (SMILES) | Potency
CCOC(=O)c1c(NC(=O)c2nc(S(C)(=O)=O)ncc2Cl)sc(C(C)=O)c1C | 6.45 µM (active)
CCc1ccc(OCC(=O)Nc2cc3oc4ccccc4c3cc2OC)cc1 | inactive
O=C(Cn1c(-c2cccs2)cc2cc(F)ccc21)NCCCN1CCN(c2ccc(F)cc2)CC1 | inactive
Cc1c(Cl)cccc1NC(=O)c1oc2ccc(S(=O)(=O)N3CCC4(CC3)OCCO4)cc2c1C | inactive
COc1cccc(-n2c(SCC(=O)c3ccc(Cl)cc3)nc3c([nH]c4ccccc43)c2=O)c1 | inactive
Cc1cccc(CS(=O)(=O)c2ncc(Cl)c(C(=O)Nc3nc4ccc(F)cc4s3)n2)c1 | 6.45 µM (active)
CCOC(=O)c1ccc(N2C(=O)c3[nH]nc(-c4ccc(C)cc4)c3C2c2ccc(O)c(OCC)c2)cc1 (stereo not given) | inactive
O=C(NCCCN1CCN(c2ccc(F)cc2)CC1)c1cc2c(Cl)nc3ccccc3c2s1 | inactive
COc1ccc(Br)cc1CC1C(=O)Nc2ccccc21 (stereo not given) | inactive
Cc1ccc(CNC(=O)c2nc(S(=O)(=O)Cc3ccc(C)cc3)ncc2Cl)cc1 | inactive
CCc1ccc(C(=O)c2cn(CC(=O)Nc3cc(OC)cc(OC)c3)c3ccc(CC)cc3c2=O)cc1 | inactive
Cc1cc(NC(=O)C2CCCN(S(=O)(=O)c3cccc4nonc34)C2)ccc1Br (stereo not given) | inactive
COc1ccccc1Nc1nn2c(=O)c3ccc(C(=O)Nc4ccc(F)cc4)cc3nc2s1 | 4.57 µM (active)
Cc1ccc(C)c(NC(=O)Cn2c(=O)n(Cc3ccc4c(c3)OCO4)c(=O)c3ccc(C(=O)NC4CCCCC4)cc32)c1 | inactive
COc1ccc(N(CC(=O)Nc2cc(Cl)ccc2C)S(=O)(=O)c2c(C)noc2C)cc1 | inactive
CCCn1c(=N)c(C(=O)NC(C)c2ccccc2)cc2c(=O)n3ccccc3nc21 (stereo not given) | inactive
Cc1cc(C)c(NC(=O)Cn2c(=O)n(Cc3ccco3)c(=O)c3ccc(C(=O)NC4CCCC4)cc32)c(C)c1 | inactive
COc1ccc(Cl)cc1NC(=O)CCCS(=O)(=O)c1nc(-c2ccc(OC)c(OC)c2)cc(C(F)(F)F)n1 | 6.45 µM (active)
Cc1cccc(Nc2c3c(nc4nncn24)CCC3)c1C | inactive
Cc1ccc(NC(=O)N2CCc3cc(S(=O)(=O)N4CCC(C)CC4)ccc32)cc1F | inactive
